PubChem BioAssay (Tox21)
The source made the active and inactive calls. Unless noted, the call rests on the fitted dose curve; in most records, active means well fitted curve in the direction sought with a large enough effect in the repeat runs; inconclusive means weak or mixed curves; inactive means no such curve, though single readings can be large; an effect the other way counts as inactive or inconclusive.

Tests used:
[1] = qHTS assay to identify small molecule antagonists of the thyroid receptor (TR) signaling pathway - cell viability counter screen (AID 743064); further: nearly all actives have a fitted effect of over 50% in size; further: potency means the concentration at half of the fitted maximal effect
Procedure, shortened: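 In-well cytotoxicity read by CellTiter-Fluor (30 min, 37 C) following 23.5 h exposure of GH3 cells bearing a TRE-luciferase sensor. Compounds were added alongside 1 nM (final) T3 to drive TR transactivation.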

[2] = qHTS assay to identify small molecule antagonists of the thyroid receptor (TR) signaling pathway (AID 743065); further: nearly all actives have a fitted effect of over 55% in size; further: potency means the concentration at half of the fitted maximal effect
Procedure, shortened: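 Antagonism measured as loss of luciferase signal in GH3 cells stably carrying a TRE-luciferase reporter, co-treated with compound and T3 (1 nM final) for 23.5 h at 37 C. Viability was read in the same well by CellTiter-Fluor.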

[3] = tested on: thyroid hormone receptor (rat, GH3 cells); assay: qHTS assay to identify small molecule agonists of the thyroid receptor (TR) signaling pathway (AID 743066; calls by dose curve)
[4] = target: Estrogen receptor (Homo sapiens) (UniProt P03372); assay: qHTS assay to identify small molecule antagonists of the estrogen receptor alpha (ER-alpha) signaling pathway (AID 743069; active means well fitted curve in the direction sought with a large enough effect in the signal ratio in the repeat runs, not every such curve was filed as active; inconclusive means weak or mixed curves, or effect the other way; inactive means no such curve, though single readings can be large or run the other way; the % refers to the signal ratio; further: potency means the concentration at half of the fitted maximal effect)
Procedure, shortened: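 ER-alpha-UAS-bla GripTite HEK293 line; 2% charcoal-stripped FBS overnight; plated, 4 hr 37C/5% CO2; cpd in DMSO + 17beta-estradiol, 18 hr 37C; LiveBLAzer B/G FRET substrate 2 hr RT; fluorescence intensity.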

[5] = target: Estrogen receptor (Homo sapiens) (UniProt P03372); assay: qHTS assay to identify small molecule agonists of the estrogen receptor alpha (ER-alpha) signaling pathway (AID 743075; calls by dose curve;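 further: HEK293 GripTite cells with ER-alpha and UAS-driven beta-lactamase reporter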; further: potency means the concentration at half of the fitted maximal effect)
[6] = target: Estrogen receptor (Homo sapiens) (UniProt P03372); assay: qHTS assay to identify small molecule agonists of the estrogen receptor alpha (ER-alpha) signaling pathway using the BG1 cell line (AID 743079); conditions: BG1Luc4E2 cells, ERE-luciferase agonist, 22 h; activation: at 70.3 µM (top of the series); further: nearly all actives have a fitted effect of over 20% in size; further: potency means the concentration at half of the fitted maximal effect
[7] = qHTS assay to identify small molecule antagonists of the estrogen receptor alpha (ER-alpha) signaling pathway using the BG1 cell line (AID 743080; calls by dose curve;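 further: BG1 cells stimulated with 17beta-estradiol alongside compound; nearly all actives have a fitted effect of over 25% in size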; further: potency means the concentration at half of the fitted maximal effect)
Procedure, shortened: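 Seeding, 24 h rest, compound transfer from DMSO, 17beta-estradiol addition, 21.5 h incubation, CellTiter-Fluor (30 min, 37 C), then ONE-Glo (30 min, room temperature): this sequence was run on BG1-Luc-4E2 reporter cells.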

[8] = qHTS assay to identify small molecule antagonists of the estrogen receptor alpha (ER-alpha) signaling pathway using the BG1 cell line - cell viability counter screen (AID 743081);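 further: compound given together with 17beta-estradiol as the ER stimulus; nearly all actives have a fitted effect of over 45% in size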; further: potency means the concentration at half of the fitted maximal effect
[9] = target: Aromatase (Homo sapiens) (UniProt P11511); assay: qHTS assay to identify aromatase inhibitors (AID 743083); further: nearly all actives have a fitted effect of over 55% in size; further: potency means the concentration at half of the fitted maximal effect
[10] = qHTS assay to identify small molecule antagonists of the estrogen receptor alpha (ER-alpha) signaling pathway - cell viability counter screen (AID 743074; calls by dose curve;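 further: HEK293 cells carrying ER-alpha-UAS-bla reporter stimulated with 17beta-estradiol; nearly all actives have a fitted effect of over 45% in size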; further: potency means the concentration at half of the fitted maximal effect)
On the % scale 0 is the no-effect control and ±100 the full control effect.

Estrogen receptor (Homo sapiens), sequence (P03372 whole entry, looked up): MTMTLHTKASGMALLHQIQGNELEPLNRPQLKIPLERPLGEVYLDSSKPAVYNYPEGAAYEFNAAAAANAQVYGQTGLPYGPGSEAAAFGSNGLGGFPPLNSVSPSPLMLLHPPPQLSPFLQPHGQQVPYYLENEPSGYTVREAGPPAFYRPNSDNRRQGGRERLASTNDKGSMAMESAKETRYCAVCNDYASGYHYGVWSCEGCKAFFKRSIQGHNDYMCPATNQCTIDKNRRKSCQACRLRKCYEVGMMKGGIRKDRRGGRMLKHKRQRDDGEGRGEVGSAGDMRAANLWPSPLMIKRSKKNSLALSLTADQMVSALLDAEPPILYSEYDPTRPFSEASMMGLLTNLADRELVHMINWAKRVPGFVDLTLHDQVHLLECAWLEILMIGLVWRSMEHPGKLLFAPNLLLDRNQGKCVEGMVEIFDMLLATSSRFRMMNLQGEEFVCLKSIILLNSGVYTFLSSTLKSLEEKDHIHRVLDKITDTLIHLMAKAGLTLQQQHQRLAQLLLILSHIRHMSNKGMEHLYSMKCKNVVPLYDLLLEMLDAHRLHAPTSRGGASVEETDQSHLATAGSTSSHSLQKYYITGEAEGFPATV
Aromatase (Homo sapiens), sequence (P11511 whole entry, looked up): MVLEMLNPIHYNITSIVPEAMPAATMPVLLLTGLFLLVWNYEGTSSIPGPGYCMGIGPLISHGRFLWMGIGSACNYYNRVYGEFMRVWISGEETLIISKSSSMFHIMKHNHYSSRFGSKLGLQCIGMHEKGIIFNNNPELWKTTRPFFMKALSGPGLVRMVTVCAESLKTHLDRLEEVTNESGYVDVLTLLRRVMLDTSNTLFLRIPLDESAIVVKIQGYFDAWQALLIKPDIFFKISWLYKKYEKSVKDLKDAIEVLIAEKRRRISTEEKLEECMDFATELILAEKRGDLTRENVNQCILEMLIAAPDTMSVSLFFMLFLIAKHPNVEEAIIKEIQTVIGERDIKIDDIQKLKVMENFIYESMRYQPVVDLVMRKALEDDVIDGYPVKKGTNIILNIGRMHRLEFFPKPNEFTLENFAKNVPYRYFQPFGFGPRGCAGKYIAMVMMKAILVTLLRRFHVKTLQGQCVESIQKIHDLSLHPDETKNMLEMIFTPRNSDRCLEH

CCCCCCCCCCCCCCCCCC(=O)OCCO
active: Potency [6] 9.44 µM
inactive: Potency [1] | Potency [2] | Potency [3] | Potency [4] | Potency [5] | Potency [7] | Potency [8] | Potency [9]

Nc1nc2[nH]cc(CCc3ccc(C(=O)N[C@@H](CCC(=O)O)C(=O)O)cc3)c2c(=O)[nH]1
inactive: Potency [1] | Potency [2] | Potency [3] | Potency [4] | Potency [5] | Potency [6] | Potency [7] | Potency [8] | Potency [9]

NC(Cc1ccccc1)C(=O)O (stereo not drawn)
inactive: Potency [1] | Potency [2] | Potency [3] | Potency [4] | Potency [10] | Potency [5] | Potency [7] | Potency [8] | Potency [9]

CC1(C)S[C@@H]2[C@H](NC(=O)C(C(=O)Oc3ccc4c(c3)CCC4)c3ccccc3)C(=O)N2[C@H]1C(=O)O (stereo partly drawn)
inactive: Potency [1] | Potency [2] | Potency [3] | Potency [4] | Potency [10] | Potency [5] | Potency [7] | Potency [8] | Potency [9]

O=C(OCc1ccccc1)c1cccnc1
inactive: Potency [1] | Potency [2] | Potency [3] | Potency [4] | Potency [5] | Potency [6] | Potency [7] | Potency [8] | Potency [9]

Cc1ncc(COP(=O)(O)O)c(CN)c1O
inactive: Potency [1] | Potency [2] | Potency [3] | Potency [4] | Potency [5] | Potency [6] | Potency [7] | Potency [8] | Potency [9]

O=c1[nH]cnc2[nH]cc(CN3CCCCC3)c12
inactive: Potency [1] | Potency [2] | Potency [3] | Potency [4] | Potency [5] | Potency [6] | Potency [7] | Potency [8]

CN=C(NC)NCc1ccccc1
inactive: Potency [1] | Potency [2] | Potency [3] | Potency [4] | Potency [10] | Potency [5] | Potency [7] | Potency [8] | Potency [9]

Cc1onc(-c2ccccc2)c1C(=O)N[C@@H]1C(=O)N2[C@@H]1SC(C)(C)[C@@H]2C(=O)O
inactive: Potency [1] | Potency [2] | Potency [3] | Potency [4] | Potency [5] | Potency [6] | Potency [7] | Potency [8] | Potency [9]

C=C[C@]1(C)C[C@@H](OC(=O)CSC(C)(C)CNC(=O)[C@H](N)C(C)C)[C@]2(C)[C@H](C)CC[C@]3(CCC(=O)[C@H]32)[C@@H](C)[C@@H]1O
active: Potency [1] 2.66 µM | Potency [2] 13.3 µM | Potency [8] 5.96 µM | Potency [9] 21.1 µM
inactive: Potency [3] | Potency [4] | Potency [10] | Potency [5]

CC(=O)OCC(=O)[C@@]12OC3(CCCC3)O[C@@H]1C[C@H]1[C@@H]3CCC4=CC(=O)C=C[C@]4(C)[C@@]3(F)[C@@H](O)C[C@@]12C
inactive: Potency [1] | Potency [2] | Potency [3] | Potency [4] | Potency [10] | Potency [5] | Potency [9]

CC(=O)O[C@H]1C(=O)[C@@]2(C)[C@H]([C@H](OC(=O)c3ccccc3)[C@]3(O)C[C@H](OC(=O)[C@H](O)[C@@H](NC(=O)c4ccccc4)c4ccccc4)C(C)=C1C3(C)C)[C@]1(OC(C)=O)CO[C@@H]1C[C@@H]2O
active: Potency [1] 0.266 µM | Potency [2] 0.133 µM
inactive: Potency [3] | Potency [4] | Potency [10] | Potency [5] | Potency [9]

CCCCCCCCCCCCCCCCCCOP(=O)([O-])OC1CC[N+](C)(C)CC1
inactive: Potency [1] | Potency [2] | Potency [3] | Potency [4] | Potency [5] | Potency [6] | Potency [7] | Potency [8] | Potency [9]

NC(=O)c1ccc[n+]([C@@H]2O[C@H](COP(=O)([O-])OP(=O)(O)OC[C@H]3O[C@@H](n4cnc5c(N)ncnc54)[C@H](O)[C@@H]3O)[C@@H](O)[C@H]2O)c1
inactive: Potency [1] | Potency [2] | Potency [3] | Potency [4] | Potency [5] | Potency [6] | Potency [7] | Potency [8] | Potency [9]

CO[C@H]1[C@@H](O)[C@H](N)[C@@H](O[C@H]2O[C@H]([C@H](C)N)CC[C@H]2N)[C@H](O)[C@@H]1N(C)C(=O)CN
active: Potency [6] 33.5 µM
inactive: Potency [1] | Potency [2] | Potency [3] | Potency [4] | Potency [5] | Potency [7] | Potency [8] | Potency [9]

C[N+](C)(CCCCCC[N+](C)(C)C1c2ccccc2-c2ccccc21)C1c2ccccc2-c2ccccc21
inactive: Potency [1] | Potency [2] | Potency [3] | Potency [4] | Potency [5] | Potency [6] | Potency [7] | Potency [8] | Potency [9]

CC[C@@]1(O)C(=O)OCc2c1cc1n(c2=O)Cc2cc3c([N+](=O)[O-])cccc3nc2-1
active: Potency [1] 2.37 µM | Potency [2] 0.473 µM | Potency [4] 4.77 µM [inconclusive] | Potency [7] 0.266 µM | Potency [9] 0.596 µM
inactive: Potency [3] | Potency [10] | Potency [5]

O=S(=O)(O)c1cc(O)c2c(N=Nc3ccc(Nc4ccccc4)c4c(S(=O)(=O)O)cccc34)cc(S(=O)(=O)O)cc2c1
active: Potency [1] 26.6 µM | Potency [2] 23.7 µM | Potency [8] 15 µM | Potency [9] 23.7 µM
inactive: Potency [3] | Potency [4] | Potency [10] | Potency [5]

CC1(C)C(\C=C/C=C\C=C/C=C2/N(CCCCS(=O)(=O)O)c3ccc4ccccc4c3C2(C)C)=[N+](CCCCS(=O)(=O)[O-])c2ccc3ccccc3c21
inactive: Potency [3] | Potency [4] | Potency [10] | Potency [5] | Potency [6] | Potency [9]
active: Potency [1] 15 µM | Potency [2] 0.841 µM

CCN(CC)c1ccc(N=Nc2ccc(S(=O)(=O)N(C)C)cc2)c(S(=O)(=O)NCC[n+]2ccccc2)c1
inactive: Potency [1] | Potency [2] | Potency [3] | Potency [4] | Potency [10] | Potency [5] | Potency [7] | Potency [9]

CC(C)(CO)[C@@H](O)C(=O)NCCCC(=O)O
inactive: Potency [1] | Potency [2] | Potency [3] | Potency [4] | Potency [10] | Potency [5] | Potency [7] | Potency [8] | Potency [9]

Nc1ncnc(Nc2ccc(Cl)cc2)n1
active: Potency [6] 23.7 µM
inactive: Potency [1] | Potency [2] | Potency [3] | Potency [4] | Potency [10] | Potency [5] | Potency [9]

COc1cc(/C=C/C(=O)N2CCN(CC(=O)N3CCCC3)CC2)cc(OC)c1OC
inactive: Potency [1] | Potency [2] | Potency [3] | Potency [4] | Potency [5] | Potency [6] | Potency [7] | Potency [8]

CC(C)(C)CC(C)(C)c1cc(Cc2cc(C(C)(C)CC(C)(C)C)cc(-n3nc4ccccc4n3)c2O)c(O)c(-n2nc3ccccc3n2)c1
inactive: Potency [1] | Potency [2] | Potency [3] | Potency [4] | Potency [10] | Potency [5] | Potency [7] | Potency [8] | Potency [9]

CCC(Cc1c(I)cc(I)c(O)c1I)C(=O)O (stereo not drawn)
inactive: Potency [1] | Potency [2] | Potency [3] | Potency [4] | Potency [10] | Potency [7] | Potency [8] | Potency [9]

CS(=O)(=O)NC(=O)CCC/C=C\C[C@H]1C(=O)C[C@@H](O)[C@@H]1/C=C/[C@H](O)COc1ccccc1
inactive: Potency [1] | Potency [2] | Potency [3] | Potency [4] | Potency [10] | Potency [5] | Potency [6] | Potency [9]

O=P(O)(O)OC[C@H]1O[C@](O)(COP(=O)(O)O)[C@@H](O)[C@@H]1O
inactive: Potency [1] | Potency [2] | Potency [3] | Potency [4] | Potency [10] | Potency [7] | Potency [8] | Potency [9]
active: Potency [6] 10.6 µM

c1ccc2c(CCC3CCNCC3)c[nH]c2c1
inactive: Potency [3] | Potency [4] | Potency [5] | Potency [6] | Potency [7] | Potency [8] | Potency [9]
active: Potency [1] 18.8 µM | Potency [2] 21.1 µM

O=C[C@H](O)[C@@H](O)[C@H](O[C@H]1O[C@H](CO)[C@@H](O[C@H]2O[C@H](CO)[C@@H](O)[C@H](O)[C@H]2O)[C@H](O)[C@H]1O)[C@H](O)CO
inactive: Potency [1] | Potency [2] | Potency [3] | Potency [4] | Potency [5] | Potency [7] | Potency [8] | Potency [9]
active: Potency [6] 26.6 µM

CC(C)C(=O)OCC(=O)[C@@]12O[C@H](C3CCCCC3)O[C@@H]1C[C@H]1[C@@H]3CCC4=CC(=O)C=C[C@]4(C)[C@H]3[C@@H](O)C[C@@]12C
active: Potency [1] 18.8 µM | Potency [2] 10.6 µM | Potency [4] 21.3 µM [inconclusive]
inactive: Potency [3] | Potency [10] | Potency [5] | Potency [8] | Potency [9]

CCCCCCCCCCCCCCCCOCCOCCOCCOCCOCCOCCOCCOCCOCCOCCOCCOCCOCCOCCOCCOCCOCCOCCOCCOCCO
inactive: Potency [3]
active: Potency [1] 29.8 µM | Potency [2] 26.6 µM | Potency [4] 4.25 µM [inconclusive] | Potency [10] 21.3 µM | Potency [7] 3.76 µM | Potency [8] 23.7 µM

Nc1ccn(C[C@@H](CO)OCP(=O)(O)O)c(=O)n1
inactive: Potency [1] | Potency [2] | Potency [3] | Potency [4] | Potency [10] | Potency [7] | Potency [9]

O=C(O)CCC/C=C\C[C@@H]1[C@@H](/C=C/[C@@H](O)COc2cccc(C(F)(F)F)c2)[C@H](O)C[C@@H]1O
inactive: Potency [1] | Potency [2] | Potency [3] | Potency [4] | Potency [10] | Potency [8] | Potency [9]
active: activation [6] 49.9%

CCCC(=O)N1CCCN(c2nc(N)c3cc(OC)c(OC)cc3n2)CC1
inactive: Potency [1] | Potency [2] | Potency [3] | Potency [4] | Potency [10] | Potency [5] | Potency [7] | Potency [8] | Potency [9]

NC(=S)N=Nc1ccc(NN=C(N)N)cc1
active: Potency [1] 23.7 µM | Potency [2] 26.6 µM | Potency [8] 26.6 µM
inactive: Potency [3] | Potency [10] | Potency [5] | Potency [6] | Potency [7]

CC(=O)Oc1c(C)cc(OCC(O)CNC(C)C)c(C)c1C (stereo not drawn)
inactive: Potency [1] | Potency [2] | Potency [3] | Potency [10] | Potency [7] | Potency [8] | Potency [9]
active: Potency [5] 10.7 µM [inconclusive] | Potency [6] 3.76 µM
